{
  "source": "ChEMBL document CHEMBL3988442",
  "about": "“University of Dundee, Small-Polar-MMV Screening Library” (2021)",
  "note": "Screen size: about 48,000 compounds; about 13,000 (27%) showed an effect of 50% or more. This is one part of the list.",
  "data": [
    {"test_system": "Wolbachia pipientis", "experiment": "Anti-Wolbachia Cell-Based Screen", "assay_type": "functional", "design": "scale not given: in the data most compounds retested in dose-response had high values", "settings": "5 µM", "units": {"Percent Effect": "%"}, "values": [
      {"smiles": "COCCCn1ccc(NC2CCOCC2)n1", "Percent Effect": 12.54},
      {"smiles": "CN(C)CCN1CCCC12CCN(C(=O)c1cccn1C)CC2.O=C(O)C(F)(F)F.O=C(O)C(F)(F)F", "Percent Effect": -18.28},
      {"smiles": "Cc1ncc(CN2Cc3ccccc3O[C@]3(CC[C@H](CO)CC3)C2)cn1.Cl", "Percent Effect": -8.047},
      {"smiles": "Cc1ccc(CN(C(=O)C(C)S(C)(=O)=O)C2CC2)cc1C", "note": "(configuration not stated)", "Percent Effect": -15.47},
      {"smiles": "O=C(C1CC2(CCNCC2)CN1)N1CCN(c2ccccc2)CC1", "note": "(configuration not stated)", "Percent Effect": -0.8952},
      {"smiles": "Cc1nc(CN2CCN(C(=O)c3ccnc(N(C)C)c3)CC2)cs1", "Percent Effect": 110.9},
      {"smiles": "O=C(CC1CC1)N1CCn2cc(Cn3cncn3)nc2C1", "Percent Effect": 0.5446},
      {"smiles": "CCc1nc(NS(=O)(=O)c2cc(C)ccc2F)no1", "Percent Effect": 7.249},
      {"smiles": "COCCNC(=O)C(C)n1nc(-c2ccc(C)o2)cc(N)c1=O", "note": "(configuration not stated)", "Percent Effect": 104.7},
      {"smiles": "CC(C)n1cnnc1CN(C)C(=O)C1CCCN(C2CCN(C)CC2)C1", "note": "(configuration not stated)", "Percent Effect": 110.4},
      {"smiles": "c1cnnc(N2CCCC(NCc3cccc4c3OCO4)C2)c1", "note": "(configuration not stated)", "Percent Effect": 3.932},
      {"smiles": "NC(=O)C1CCN(C(=O)Cc2cnc(-c3c(Cl)cccc3Cl)s2)CC1", "Percent Effect": 112.4},
      {"smiles": "CN(Cc1n[nH]c2c1CCCC2)c1cc(N2CCOCC2)nc(N)n1", "Percent Effect": 14.47},
      {"smiles": "CCc1cnc(CN(C(C)=O)C2CCN(CCN3CCCCC3)C2)o1", "note": "(configuration not stated)", "Percent Effect": 112.7},
      {"smiles": "CN(C1CCCCC1)S(=O)(=O)N1CCN(Cc2ccco2)CC1", "Percent Effect": 20.54},
      {"smiles": "COc1cc(C(C)=O)ccc1SCC(=O)Nc1cc(C)n[nH]1", "Percent Effect": 8.192},
      {"smiles": "Cc1cc(=O)[nH]c(NCCNC(=O)CN2CCCCCC2)n1", "Percent Effect": 0.3352},
      {"smiles": "CC(C)Oc1cc(N2CC[C@H](CO)[C@@H](O)C2)nc(N)n1", "Percent Effect": -19.56},
      {"smiles": "CN(Cc1ccncc1)CC(c1cccs1)N1CCOCC1", "note": "(configuration not stated)", "Percent Effect": -0.8027},
      {"smiles": "CC(=O)N1CCC(Cc2cnc(Nc3cc(C)on3)cn2)CC1", "Percent Effect": 121.6},
      {"smiles": "O=C(CN1CCc2cncnc2C1)NC(c1ccccc1)C1CC1", "note": "(configuration not stated)", "Percent Effect": 5.851},
      {"smiles": "Cc1cnc(N2C[C@@H]3[C@@H](C2)OCC(=O)N3CC2CC2)nc1", "Percent Effect": 5.534}
    ]}
  ]
}
